In the supplement of paper PMC11732987, “Enantioselective OTUD7B fragment discovery through chemoproteomics screening and high-throughput optimisation” (Communications Chemistry, 2025):

How the values were obtained:
Experiment in all cases: log2 ratio of Biotin-Ahx-Ub-VS probe labelling (fragment/DMSO); higher = less target engagement (more negative = stronger competition), active = hit call of the paper (q ≤ 0.05, log2 ratio ≤ -1)
Settings in all cases: compound concentration: 200 uM; treatment time: 3 h
[1] = biological target: USP34 (UniProt Q70CQ2)
In short: (§1)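 Each value is an average log2 ratio of fragment to vehicle, tested by unpaired t-test. The underlying Spectronaut label-free quantities were global-median-normalised, and only proteins with ≥2 unique peptides were included. Triplicate HEK293T lysate samples (495 µg) were exposed to fragment at 200 µM or vehicle for 3 h, then to Biotin-Ahx-Ub-VS at 0.5 µM final for 1 h, before NeutrAvidin enrichment of labelled DUBs, LysC and trypsin digestion, and diaPASEF LC-MS/MS.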

[2] = biological target: T1, USP36 (UniProt Q9P275)
T1 sequence (whole entry): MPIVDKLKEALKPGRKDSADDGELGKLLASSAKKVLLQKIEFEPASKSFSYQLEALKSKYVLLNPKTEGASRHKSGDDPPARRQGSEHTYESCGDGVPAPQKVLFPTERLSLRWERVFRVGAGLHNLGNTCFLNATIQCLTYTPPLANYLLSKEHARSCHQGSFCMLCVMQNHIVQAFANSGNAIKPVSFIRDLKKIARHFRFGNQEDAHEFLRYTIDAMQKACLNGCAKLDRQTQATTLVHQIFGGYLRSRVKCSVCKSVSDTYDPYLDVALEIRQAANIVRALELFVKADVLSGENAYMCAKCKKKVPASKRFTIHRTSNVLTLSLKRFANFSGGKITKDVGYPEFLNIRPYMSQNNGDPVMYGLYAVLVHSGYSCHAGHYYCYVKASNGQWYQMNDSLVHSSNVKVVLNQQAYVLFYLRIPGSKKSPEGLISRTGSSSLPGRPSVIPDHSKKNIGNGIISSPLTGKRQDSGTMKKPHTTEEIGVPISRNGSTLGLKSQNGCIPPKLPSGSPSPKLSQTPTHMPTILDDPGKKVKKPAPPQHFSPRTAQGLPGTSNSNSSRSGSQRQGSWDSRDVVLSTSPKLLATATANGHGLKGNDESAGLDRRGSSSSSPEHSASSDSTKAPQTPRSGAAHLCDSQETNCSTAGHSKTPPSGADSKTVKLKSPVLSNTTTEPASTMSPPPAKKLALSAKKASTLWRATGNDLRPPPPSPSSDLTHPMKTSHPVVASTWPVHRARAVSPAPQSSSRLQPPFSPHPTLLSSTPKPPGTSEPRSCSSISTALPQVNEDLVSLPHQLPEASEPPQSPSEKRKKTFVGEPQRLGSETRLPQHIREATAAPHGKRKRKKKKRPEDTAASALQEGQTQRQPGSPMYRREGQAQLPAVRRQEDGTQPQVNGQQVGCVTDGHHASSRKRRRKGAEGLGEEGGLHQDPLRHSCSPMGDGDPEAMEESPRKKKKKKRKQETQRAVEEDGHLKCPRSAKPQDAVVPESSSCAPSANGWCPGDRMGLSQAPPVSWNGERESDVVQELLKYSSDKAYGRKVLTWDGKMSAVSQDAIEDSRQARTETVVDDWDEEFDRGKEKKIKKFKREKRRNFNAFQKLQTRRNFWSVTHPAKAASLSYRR
In short: as §1

[3] = biological target: T2, USP38 (UniProt Q8NB14)
T2 sequence (whole entry): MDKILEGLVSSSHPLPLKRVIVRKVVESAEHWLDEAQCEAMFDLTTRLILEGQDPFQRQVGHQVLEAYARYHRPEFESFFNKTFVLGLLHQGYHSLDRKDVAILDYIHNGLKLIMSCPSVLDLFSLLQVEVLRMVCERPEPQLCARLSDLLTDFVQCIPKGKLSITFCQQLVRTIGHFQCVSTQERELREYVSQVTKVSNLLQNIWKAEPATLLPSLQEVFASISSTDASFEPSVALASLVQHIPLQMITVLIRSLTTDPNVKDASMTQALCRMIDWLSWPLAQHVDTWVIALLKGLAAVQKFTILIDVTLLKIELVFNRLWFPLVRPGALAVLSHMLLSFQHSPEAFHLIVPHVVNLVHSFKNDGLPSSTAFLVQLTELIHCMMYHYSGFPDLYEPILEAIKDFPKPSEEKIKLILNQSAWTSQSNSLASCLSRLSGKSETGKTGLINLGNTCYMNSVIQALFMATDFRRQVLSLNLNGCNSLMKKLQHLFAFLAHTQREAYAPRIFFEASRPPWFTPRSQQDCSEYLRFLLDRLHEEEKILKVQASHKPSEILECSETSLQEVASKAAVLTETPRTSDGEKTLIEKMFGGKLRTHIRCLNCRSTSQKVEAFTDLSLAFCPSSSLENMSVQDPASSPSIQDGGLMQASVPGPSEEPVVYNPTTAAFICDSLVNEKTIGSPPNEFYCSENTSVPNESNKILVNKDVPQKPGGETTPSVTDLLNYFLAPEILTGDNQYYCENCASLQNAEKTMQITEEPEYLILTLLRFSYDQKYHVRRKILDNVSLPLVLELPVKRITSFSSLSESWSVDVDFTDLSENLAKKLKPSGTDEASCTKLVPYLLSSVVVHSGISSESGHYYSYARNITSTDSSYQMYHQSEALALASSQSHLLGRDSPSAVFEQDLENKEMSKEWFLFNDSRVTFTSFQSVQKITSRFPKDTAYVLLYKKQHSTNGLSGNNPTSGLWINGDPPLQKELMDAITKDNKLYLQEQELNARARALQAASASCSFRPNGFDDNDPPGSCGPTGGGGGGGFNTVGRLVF
In short: as §1

[4] = biological target: T3, USP39 (UniProt Q53GS9)
T3 sequence (whole entry): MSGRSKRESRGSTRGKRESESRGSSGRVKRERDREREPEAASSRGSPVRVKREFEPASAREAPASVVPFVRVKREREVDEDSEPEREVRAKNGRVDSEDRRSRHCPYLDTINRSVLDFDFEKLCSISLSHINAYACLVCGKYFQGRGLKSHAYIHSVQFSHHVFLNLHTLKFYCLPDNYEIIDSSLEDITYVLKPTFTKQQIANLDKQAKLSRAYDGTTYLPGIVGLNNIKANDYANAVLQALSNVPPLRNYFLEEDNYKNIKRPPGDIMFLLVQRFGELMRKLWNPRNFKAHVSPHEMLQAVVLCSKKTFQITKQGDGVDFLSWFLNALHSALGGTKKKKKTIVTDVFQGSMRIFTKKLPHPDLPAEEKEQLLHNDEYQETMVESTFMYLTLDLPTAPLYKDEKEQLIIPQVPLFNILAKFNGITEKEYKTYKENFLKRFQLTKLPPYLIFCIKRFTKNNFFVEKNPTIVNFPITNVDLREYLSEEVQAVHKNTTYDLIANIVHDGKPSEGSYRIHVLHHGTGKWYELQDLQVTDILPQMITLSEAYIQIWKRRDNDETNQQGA
In short: as §1

[5] = biological target: T4, USP4 (UniProt Q13107)
T4 sequence (whole entry): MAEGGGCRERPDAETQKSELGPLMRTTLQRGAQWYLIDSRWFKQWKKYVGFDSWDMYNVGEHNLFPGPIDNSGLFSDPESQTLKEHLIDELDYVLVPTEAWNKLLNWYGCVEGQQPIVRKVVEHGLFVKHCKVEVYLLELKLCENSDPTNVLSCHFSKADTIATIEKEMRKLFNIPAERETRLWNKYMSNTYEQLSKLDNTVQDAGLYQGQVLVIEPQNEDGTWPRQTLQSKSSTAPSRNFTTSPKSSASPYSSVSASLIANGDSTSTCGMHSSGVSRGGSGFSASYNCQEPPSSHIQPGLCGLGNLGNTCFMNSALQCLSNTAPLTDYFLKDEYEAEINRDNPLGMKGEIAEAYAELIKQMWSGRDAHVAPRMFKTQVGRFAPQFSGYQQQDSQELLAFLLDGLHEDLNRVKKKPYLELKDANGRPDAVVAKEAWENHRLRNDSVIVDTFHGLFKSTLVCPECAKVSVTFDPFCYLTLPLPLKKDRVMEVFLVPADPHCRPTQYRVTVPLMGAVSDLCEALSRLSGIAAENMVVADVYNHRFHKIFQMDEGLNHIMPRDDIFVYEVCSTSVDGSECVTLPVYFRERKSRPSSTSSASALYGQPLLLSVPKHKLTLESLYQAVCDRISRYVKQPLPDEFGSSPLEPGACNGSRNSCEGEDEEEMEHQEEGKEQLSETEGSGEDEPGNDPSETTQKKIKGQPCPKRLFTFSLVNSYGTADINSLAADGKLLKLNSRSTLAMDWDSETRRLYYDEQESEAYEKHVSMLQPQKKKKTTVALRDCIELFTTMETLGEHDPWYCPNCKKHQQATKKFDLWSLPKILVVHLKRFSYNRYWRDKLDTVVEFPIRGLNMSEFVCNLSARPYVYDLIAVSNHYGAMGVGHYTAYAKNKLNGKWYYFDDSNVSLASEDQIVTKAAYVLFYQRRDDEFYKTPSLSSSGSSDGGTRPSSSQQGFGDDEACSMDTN
In short: as §1

Measured: log2 ratio of Biotin-Ahx-Ub-VS probe labelling

Sequence of USP34 (Q70CQ2 whole entry, the tested form may be a part): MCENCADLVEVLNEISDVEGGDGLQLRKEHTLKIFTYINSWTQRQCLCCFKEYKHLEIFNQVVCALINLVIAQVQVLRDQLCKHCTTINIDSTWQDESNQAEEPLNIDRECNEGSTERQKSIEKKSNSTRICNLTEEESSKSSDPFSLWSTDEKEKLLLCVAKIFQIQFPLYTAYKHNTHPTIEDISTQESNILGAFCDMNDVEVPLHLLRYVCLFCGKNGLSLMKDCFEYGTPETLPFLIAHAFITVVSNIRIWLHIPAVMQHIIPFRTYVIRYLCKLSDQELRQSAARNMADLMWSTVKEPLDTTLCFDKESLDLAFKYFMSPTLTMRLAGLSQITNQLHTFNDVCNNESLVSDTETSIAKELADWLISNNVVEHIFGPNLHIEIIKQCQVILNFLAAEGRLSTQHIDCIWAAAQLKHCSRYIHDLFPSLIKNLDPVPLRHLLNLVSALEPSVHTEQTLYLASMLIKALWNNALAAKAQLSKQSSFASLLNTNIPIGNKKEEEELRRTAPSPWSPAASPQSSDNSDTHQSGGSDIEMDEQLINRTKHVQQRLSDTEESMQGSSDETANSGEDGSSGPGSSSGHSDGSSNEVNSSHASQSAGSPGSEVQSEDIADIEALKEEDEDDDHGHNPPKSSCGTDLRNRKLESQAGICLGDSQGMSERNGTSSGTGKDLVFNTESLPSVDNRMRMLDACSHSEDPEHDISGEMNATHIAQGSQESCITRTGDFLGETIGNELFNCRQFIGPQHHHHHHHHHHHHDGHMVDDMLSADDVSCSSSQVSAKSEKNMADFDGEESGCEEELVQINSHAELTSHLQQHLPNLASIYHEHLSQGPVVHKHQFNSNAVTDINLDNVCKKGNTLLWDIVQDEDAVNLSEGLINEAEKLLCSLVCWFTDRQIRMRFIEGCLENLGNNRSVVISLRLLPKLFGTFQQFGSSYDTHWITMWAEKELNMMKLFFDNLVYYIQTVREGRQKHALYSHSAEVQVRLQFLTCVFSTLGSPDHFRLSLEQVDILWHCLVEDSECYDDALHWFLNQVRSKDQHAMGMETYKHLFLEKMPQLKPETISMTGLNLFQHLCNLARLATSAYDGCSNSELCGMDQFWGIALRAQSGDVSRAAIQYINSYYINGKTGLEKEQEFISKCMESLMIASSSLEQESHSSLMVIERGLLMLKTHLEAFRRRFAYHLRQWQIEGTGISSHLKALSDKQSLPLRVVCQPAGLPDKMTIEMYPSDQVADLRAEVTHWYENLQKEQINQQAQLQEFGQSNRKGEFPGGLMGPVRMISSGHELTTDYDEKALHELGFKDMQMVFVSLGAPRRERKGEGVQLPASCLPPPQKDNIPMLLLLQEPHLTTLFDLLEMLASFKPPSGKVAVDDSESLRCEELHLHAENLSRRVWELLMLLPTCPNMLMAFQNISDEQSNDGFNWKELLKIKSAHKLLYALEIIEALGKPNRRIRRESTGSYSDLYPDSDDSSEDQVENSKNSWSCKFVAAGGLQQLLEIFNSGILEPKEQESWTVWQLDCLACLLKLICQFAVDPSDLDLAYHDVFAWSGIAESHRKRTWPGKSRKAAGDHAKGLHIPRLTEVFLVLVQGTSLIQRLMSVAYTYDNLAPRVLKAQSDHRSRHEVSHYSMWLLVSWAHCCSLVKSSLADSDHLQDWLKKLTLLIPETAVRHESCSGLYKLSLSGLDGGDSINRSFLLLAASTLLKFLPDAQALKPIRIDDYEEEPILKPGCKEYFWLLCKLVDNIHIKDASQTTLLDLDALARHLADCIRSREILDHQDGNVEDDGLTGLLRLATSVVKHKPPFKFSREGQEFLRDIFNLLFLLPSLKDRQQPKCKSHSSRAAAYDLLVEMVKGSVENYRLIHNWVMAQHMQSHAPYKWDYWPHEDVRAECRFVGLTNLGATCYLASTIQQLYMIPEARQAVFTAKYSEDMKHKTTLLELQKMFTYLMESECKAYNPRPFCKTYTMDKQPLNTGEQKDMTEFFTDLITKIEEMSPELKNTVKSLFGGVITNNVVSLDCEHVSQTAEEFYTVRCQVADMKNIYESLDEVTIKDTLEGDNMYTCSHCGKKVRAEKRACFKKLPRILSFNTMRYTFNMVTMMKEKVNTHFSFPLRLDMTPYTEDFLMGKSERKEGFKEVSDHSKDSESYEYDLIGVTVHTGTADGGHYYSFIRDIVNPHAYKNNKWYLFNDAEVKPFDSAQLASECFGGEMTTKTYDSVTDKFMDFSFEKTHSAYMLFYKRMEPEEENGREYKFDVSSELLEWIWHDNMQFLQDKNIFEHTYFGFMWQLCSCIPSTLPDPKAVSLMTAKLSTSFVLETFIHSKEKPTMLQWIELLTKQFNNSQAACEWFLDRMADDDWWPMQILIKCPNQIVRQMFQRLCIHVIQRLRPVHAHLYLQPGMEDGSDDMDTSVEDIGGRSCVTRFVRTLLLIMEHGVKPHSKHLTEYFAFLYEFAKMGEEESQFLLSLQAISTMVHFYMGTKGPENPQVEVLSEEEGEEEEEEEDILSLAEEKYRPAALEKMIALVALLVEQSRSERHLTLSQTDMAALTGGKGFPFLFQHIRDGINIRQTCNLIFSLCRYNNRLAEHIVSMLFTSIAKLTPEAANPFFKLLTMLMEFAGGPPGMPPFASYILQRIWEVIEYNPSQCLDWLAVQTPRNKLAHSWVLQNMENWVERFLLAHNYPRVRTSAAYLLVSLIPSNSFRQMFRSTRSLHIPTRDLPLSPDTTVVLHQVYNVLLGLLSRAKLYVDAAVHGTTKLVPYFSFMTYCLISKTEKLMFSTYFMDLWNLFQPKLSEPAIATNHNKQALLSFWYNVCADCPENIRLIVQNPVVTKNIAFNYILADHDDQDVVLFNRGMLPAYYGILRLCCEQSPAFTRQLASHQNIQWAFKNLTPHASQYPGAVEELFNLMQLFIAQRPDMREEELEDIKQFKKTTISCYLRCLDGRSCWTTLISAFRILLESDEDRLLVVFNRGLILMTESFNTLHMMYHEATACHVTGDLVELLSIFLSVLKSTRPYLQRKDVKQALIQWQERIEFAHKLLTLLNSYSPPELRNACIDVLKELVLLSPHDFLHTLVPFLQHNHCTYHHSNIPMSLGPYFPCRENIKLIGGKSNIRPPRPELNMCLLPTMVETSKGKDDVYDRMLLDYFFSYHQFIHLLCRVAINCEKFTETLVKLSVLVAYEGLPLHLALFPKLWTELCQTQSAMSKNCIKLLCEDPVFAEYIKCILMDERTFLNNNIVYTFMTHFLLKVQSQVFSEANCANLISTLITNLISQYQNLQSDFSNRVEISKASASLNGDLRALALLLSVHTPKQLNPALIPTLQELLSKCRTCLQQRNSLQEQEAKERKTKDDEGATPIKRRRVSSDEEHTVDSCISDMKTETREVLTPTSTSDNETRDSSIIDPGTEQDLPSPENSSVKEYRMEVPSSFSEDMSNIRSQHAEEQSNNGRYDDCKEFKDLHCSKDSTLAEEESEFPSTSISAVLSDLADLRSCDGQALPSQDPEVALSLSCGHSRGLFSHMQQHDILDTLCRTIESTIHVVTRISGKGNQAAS

COc1ccccc1C(C)NC(=O)CCl (stereo not given)
inactive: [1] -0.129 | [2] -0.00263 | [3] -0.182 | [4] -0.155 | [5] -0.226
